Source: PubChem BioAssay (National Center for Advancing Translational Sciences (NCATS))
The full list was thinned out, with hits kept by preference.
TDP1 cell noCPT: qHTS for Inhibitors of human tyrosyl-DNA phosphodiesterase 1 (TDP1): qHTS in cells in absence of CPT; 15% of 420,000 active; DT40 Tdp1-/- hTDP1 cells, no CPT, ATP luminescence, 48 h; AID 686978, 2013; Potency, µM (doses to about 46.2 µM), inactives show top-dose activity change, negative = growth inhibition, hits mostly inhibitors; also: potency is read from the fitted curve at half-maximal effect; nearly all actives have a fitted effect of over 55% in size
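Cells were dispensed at 400 per well, compounds added by pin tool, plates incubated ≥48 hr at 37 °C, then CellTiter-Glo added for 30 min at room temperature before luminescence reading. Line: DT40 Tdp1-/- complemented with hTDP1; camptothecin omitted.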
IL1B secr inh: inflammasome signaling inhibition, IL-1 beta readout. THP-1 LPS/ATP IL-1B secretion, AlphaLISA, 16 h; stronger effect = lower value. activity change, % at 57.5 µM. 4.7% of 360,000 active. AID 743279; in the data active = activity change below about -50%; inconclusive = mostly about -30% to -49%
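THP-1 cells pretreated 1 hr with compounds (up to 57.5 uM final), then stimulated with LPS (250 ng/mL final) plus ATP (1.25 mM final); secreted IL-1B measured by AlphaLISA after 16 hr, decreased signal indicating inhibition.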
ALOX12 inh: inhibitors of human 12S-lipoxygenase ALOX12 | P18054 | purified 12hLO, xylenol orange hydroperoxide absorbance | Potency, µM (series often up to 108 µM), for the others: top-dose activity change, negative = inhibition, actives largely listed as inhibitors | 1.1% of 580,000 active | AID 1671190; also: potency is read from the fitted curve at half-maximal effect
Target sequence (P18054 whole entry, looked up): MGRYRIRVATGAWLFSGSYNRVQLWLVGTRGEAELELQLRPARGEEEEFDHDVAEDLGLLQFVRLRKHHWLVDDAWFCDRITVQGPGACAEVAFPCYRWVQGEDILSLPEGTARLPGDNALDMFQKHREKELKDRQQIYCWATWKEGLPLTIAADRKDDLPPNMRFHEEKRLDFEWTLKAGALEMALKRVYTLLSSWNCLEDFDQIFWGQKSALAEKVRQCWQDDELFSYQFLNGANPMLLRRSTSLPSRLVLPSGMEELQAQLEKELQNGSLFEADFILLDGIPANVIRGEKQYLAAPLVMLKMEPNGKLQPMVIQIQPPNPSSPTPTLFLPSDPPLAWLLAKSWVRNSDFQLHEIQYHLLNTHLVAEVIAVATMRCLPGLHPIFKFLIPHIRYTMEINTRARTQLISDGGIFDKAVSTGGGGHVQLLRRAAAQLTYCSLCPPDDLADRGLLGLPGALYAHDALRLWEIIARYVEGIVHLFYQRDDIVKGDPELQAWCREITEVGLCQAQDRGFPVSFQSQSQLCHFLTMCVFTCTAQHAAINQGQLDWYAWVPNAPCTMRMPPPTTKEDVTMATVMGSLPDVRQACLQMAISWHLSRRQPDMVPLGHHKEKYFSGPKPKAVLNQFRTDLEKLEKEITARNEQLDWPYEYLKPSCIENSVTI
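Hydroperoxide product was detected by ferrous iron/xylenol orange as the 573 to 405 nm absorbance ratio. Arachidonic acid at 40 uM (final) was turned over for 30 min at room temperature by 150 nM human 12hLO, pH 7.0 Hepes buffer, after 15 min compound preincubation.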
HT1080-NT tox: kills 2HG-producing HT-1080-NT fibrosarcoma cells | HT-1080-NT fibrosarcoma viability, CellTiter-Glo ATP luminescence, 48 h | Potency, µM (titrated, usually from 46.1 µM), inactives show at the top dose activity, negative = less viability, hits mostly cytotoxic | 1.6% of 360,000 active | AID 686970;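 also: NT is the 2HG producing partner of a matched IDH1 knockdown line; potency is read from the fitted curve at half-maximal effect; 0% = DMSO-treated cells and -100% = media-only wells without cells; nearly all actives have a fitted effect of over 55% in size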
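Luminescent CellTiter-Glo readout after 48 hours of compound exposure at 37 degrees C defined viability of HT-1080-NT cells. Activity was normalized to DMSO wells and cell-free media wells; concentration-response curves were fitted and assigned curve classes.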
TDP1 cell CPT: DT40-hTDP1 cell growth loss with CPT. chicken DT40 Tdp1-/-;hTDP1 cells + 20 nM CPT, ATP luminescence, 48 h. Potency, µM (top dose mostly 46.2 µM), without a hit: at the top dose activity change, negative = growth inhibition, actives largely listed as inhibitors. 12% of 420,000 active. AID 686979; also: potency is read from the fitted curve at half-maximal effect; nearly all actives have a fitted effect of over 55% in size
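Chicken DT40 Tdp1-/- cells stably complemented with human TDP1 were seeded at 400 cells/well in medium containing 20 nM camptothecin, exposed to pin-transferred compounds, and grown at 37 °C for at least 48 hr. Viability was read as ATP luminescence.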
HT1080 IDH1KD tx: kills HT-1080 cells with IDH1 knockdown | HT-1080 IDH1 knockdown viability, ATP luminescence, 48 h | Potency, µM (highest dose often 46.1 µM), for the others: top-dose activity, negative = toxicity, actives largely listed as cytotoxic | 2% of 360,000 active;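 also: potency is read from the fitted curve at half-maximal effect; 0% = DMSO wells and -100% = cell-free medium wells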
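In this qHTS, HT-1080 cells depleted of IDH1 are exposed for 48 h at 37 °C to compound titrations. Toxicity is scored from CellTiter-Glo luminescence, with DMSO as full viability and medium alone as none.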
* hit, by the source's call; ? = inconclusive; / = no result shown; [ ] = dose if it differs, or a comment. Unless noted, calls follow the shape of the dose curve; as a rule, active = well fitted curve in the direction sought with a large enough effect; inconclusive = small, poorly fitted or top-dose-only effect, or another doubt; inactive = no such curve, though single readings can be large; an effect the other way counts as inactive or inconclusive. Unless noted, % is scaled to controls: 0 for no effect and ±100 for the full control effect.

SMILES	TDP1 cell noCPT	IL1B secr inh	ALOX12 inh	HT1080-NT tox	TDP1 cell CPT	HT1080 IDH1KD tx
Cc1ccccc1-c1nc2c(s1)CCc1onc(-c3ccc(Cl)cc3)c1-2	-9%	6	0%	14%	18%	6%
Fc1ccc(CN2CC[C@H]3C=CCc4cccc(c43)C2)cc1	?	24	30%	-5%	?	-12%
CC(C)C(CCNC1CCN(C)CC1)c1ccc(Cl)cc1 (centres undefined)	3.3µM*	-52*	?	?	4.6µM*	?
COc1ccc(-c2cc(C(F)(F)F)nc(S(=O)(=O)CCC(=O)N3CCOCC3)n2)cc1	12µM*	-118*	35%	3%	6.5µM*	3%
COc1ccc(-n2nc3ccc(N)cc3n2)cc1	?	39	?	-2%	16µM*	-4%
O=C(NC1CC(c2nnc(CO)n2C2CC2)C1)c1nc2ccccc2[nH]1 (centres undefined)	/	/	37%	/	/	/
CCC(CC)C(=O)Nc1cccc(-c2nc3cc(C)ccc3o2)c1	/	/	19%	/	/	/
FC(F)(F)c1cc(CCN2C(=S)NC[C@@H]2CC2CCCCC2)cc(C(F)(F)F)c1	?	?	?	0%	?	7%
FC(F)(F)c1ccc(CNCc2ccco2)cc1	/	/	-4%	/	/	/
O=C(CSc1ncccc1-c1nc2ccccc2[nH]1)N1CCN(c2ccccc2F)CC1	?	-23	?	-14%	16µM*	-18%
COc1ccc(NC2C=CS(=O)(=O)C2)c(OC)c1 (centres undefined)	-14%	-61*	?	-7%	-16%	-11%
COC(=O)c1c(-c2cccs2)csc1NC(=O)COc1c(C)ccc(C)c1C	?	/	-17%	/	?	/
CCCCn1c2ccc(F)cc2c2nnc(SCCN(CC)CC)nc21	26µM*	/	-27%	/	21µM*	/
CC(=O)Nc1ccc(NC(=O)c2cc(-c3ccccc3)nc3ccccc23)cc1	12µM*	-18	0%	-21%	?	-15%
CCOc1ccc(NC(=O)CSc2nc3ccccc3nc2N2CCCC2)cc1	16µM*	-12	10%[57.4 µM]	5%	?	-1%
CNC(=O)[C@@H]1C[C@H](Oc2ccccc2)CN1C(=O)c1cc(-c2ccc(C)cc2)n[nH]1	/	/	14%	/	/	/
CN(Cc1cccc(F)c1)C(=O)c1ccc(S(=O)(=O)N2CCCCCC2)cc1	?	-66*	7%	-1%	?	-5%
O=C(C1CCC1)N1CCC(N2CC(OCC3CC3)C23CCOCC3)CC1 (centres undefined)	/	/	16%	/	/	/
CC1=C[C@@H](CN2C(=O)C(C)=C(C)C2=O)[C@H](C(C)C)C[C@H]1Cc1nc2ccccc2[nH]1	/	/	-15%[176 µM]	/	/	/
CCOC(=O)c1cc(-c2ccccc2)sc1NC(=O)C(C)N1C(=O)c2ccccc2C1=O (centres undefined)	-4%	-53*	-5%	27%	-5%	22%
Cc1nc(-c2c3n(c(=O)n(Cc4ccc(OC(F)(F)F)cc4)c2=O)CCCC3)no1	/	/	37%	/	/	/
O=C(Nc1nc2cc3c(cc2s1)OCCCO3)c1cccc(Cl)c1Cl	/	/	-3%	/	/	/
CCCCNC(=O)C1(NC(=O)Nc2ccc(C)cc2)CCCCC1	?	-2	2%	4%	7.3µM*	?
Cc1nc2cc(NC(=O)c3ccccc3Cl)ccc2o1	/	/	-1%	/	/	/
O=C(NC(=S)NC1CCN(Cc2ccccc2)CC1)c1ccc(F)cc1	15µM*	-26	?	-2%	?	0%
SMILES	TDP1 cell noCPT	IL1B secr inh	ALOX12 inh	HT1080-NT tox	TDP1 cell CPT	HT1080 IDH1KD tx
COC(=O)C(CC(C)C)NC(=O)C(Cc1ccccc1)NC(=O)C1CCCN1C(=O)OC(C)(C)C (centres undefined)	8%	-71*	11%	2%	-2%	-1%
CCCCc1ccc(NC(=O)CN(C)CC(=O)Nc2ccccc2Cl)cc1	23µM*	-74*	80%	-21%	?	-12%
O=C(c1ccc2c(c1)N(Cc1cccc(F)c1)C(=O)c1ccccc1S2)N1CCCC1	?	/	?	/	21µM*	/
Cc1cc(C)c2cc(C#N)c(N3CCCN(C(=S)NCCCN(C)C)CC3)nc2c1	23µM*	-56*	14%	?	?	?
COC(=O)c1c(-c2cccs2)csc1NC(=O)c1cccc(Cl)c1	-27%	/	6%	/	?	/
CCn1c(=O)n(CC)c2cc(N3CCCC3)c(NC(=O)Nc3cc(C)cc(C)c3)cc21	18µM*	/	-22%	/	21µM*	/
Clc1ccc(C(c2ccccc2)N2CCN(c3ccccn3)CC2)cc1 (centres undefined)	18µM*	11	-6%	-18%	?	-9%
CCOc1ccc(NC(=O)CN(C)C(=O)c2ccccc2OCc2c(C)noc2C)cc1OCC	0.65µM*	7	5%	-1%	?	2%
CC(=O)c1cccc(NS(=O)(=O)c2c(C)nc3sc(C)cn3c2=O)c1	15µM*	/	?	/	18µM*	/
CCOc1cc(-c2ccc(C)cc2)nc2ccc(C(=O)NCC(C)O)cc12 (centres undefined)	/	/	11%	/	/	/
CN(/N=C/c1ccco1)C1=NS(=O)(=O)c2ccccc21	9%	-19	-2%	15%	-5%	-6%
O=C(Nc1ncn[nH]1)C1CC(=O)N(c2ccc3c(c2)OCCO3)C1 (centres undefined)	/	/	8%	/	/	/
CCOc1cc2cc(C(=O)c3ccccc3O)cnc2cc1OC	/	/	8.9µM*	/	/	/
CC(C)C(=O)N(Cc1ccccn1)C1CC1	/	/	3%	/	/	/
CCC(CC)CC1CN2CCc3cc(OC)c(OC)cc3C2CC1(O)CC (centres undefined)	8.2µM*	-7	-1%	-14%	8.2µM*	-13%
CCN(C(=O)CN1CCC(c2cc3ccccc3[nH]2)CC1)C1CC1	/	/	-13%	/	/	/
CCN(CC)CCNC(=O)c1cc2c(=O)[nH]c3ccc(C)cc3c2s1	-19%	/	-9%	/	6%	/
NC(=O)c1ccc(C(=O)OCc2nc3ccccc3o2)cc1	/	/	12%	/	/	/
CC(C)c1ccc(-c2nn(-c3ccccc3)cc2C(=O)NCC2CCCO2)cc1 (centres undefined)	?	-80*	10%	?	-104%	-30%
